# Experimental data as given in PubChem BioAssay (NCI).
# About 79,000 compounds went through this panel and 15% of them were active in at least one assay; those are over-represented in the sample as a whole. A number with no mark means an inactive call. Calls of active or inactive are those of the source. Cut-off read from the data, not from the text of the source: active = growth inhibition above about 70%; inactive = the rest.
# How the values were obtained:
# [1] = NCI Yeast Anticancer Drug Screen. Data for the rad50 strain (AID 155);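 note: 0% = growth of vehicle-only cultures of the same strain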; details: S. cerevisiae rad50 strain growth inhibition; at 50.0 µM; active compounds read high
# Summary of the method: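 Inhibition values express reduced yeast growth in compound-treated cultures relative to vehicle-treated controls.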
# [2] = NCI Yeast Anticancer Drug Screen. Data for the mec2-1 strain (AID 157); details: S. cerevisiae mec2-1 strain, at 50.0 µM, active compounds read high
# Summary of the method: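 Test agents were screened against the mec2-1 yeast strain, with defined DNA repair or cell cycle alteration. Growth was scored as inhibition against vehicle-only controls.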
# [3] = NCI Yeast Anticancer Drug Screen. Data for the sgs1 mgt1 strain (AID 161);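 note: 0% = growth of cultures given vehicle only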; details: S. cerevisiae sgs1 mgt1 strain, at 50.0 µM, active compounds read high
# Summary of the method: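 Genetically altered yeast, compound exposure, growth inhibition relative to vehicle.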
# [4] = NCI Yeast Anticancer Drug Screen. Data for the cln2 rad14 strain (AID 165);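 note: 0% = growth equal to vehicle treated cultures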; details: S. cerevisiae cln2 rad14 strain, at 50.0 µM, active compounds read high
# Summary of the method: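 Growth of compound-exposed yeast (cln2 rad14 genotype) measured and expressed as inhibition relative to vehicle.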
# [5] = NCI Yeast Anticancer Drug Screen. Data for the bub3 strain (AID 167); details: S. cerevisiae bub3 mutant strain, at 50.0 µM, active compounds read high
# Summary of the method: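 Steps: expose the mutant yeast strain to compound; grow alongside vehicle-treated cultures; measure growth; express inhibition against the vehicle cultures.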
# [6] = NCI Yeast Anticancer Drug Screen. Data for the mlh1 rad18 strain (AID 175); details: S. cerevisiae mlh1 rad18 strain growth inhibition; at 50.0 µM; active compounds read high
# Summary of the method: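 In this whole-cell yeast screen, a strain with altered DNA damage repair is challenged with compound, and its growth is measured against matched vehicle-treated controls.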
SMILES,growth inhibition [1],growth inhibition [2],growth inhibition [3],growth inhibition [4],growth inhibition [5],growth inhibition [6]
CN(C)c1ccc(-c2c(C#N)c(O)n(NS(=O)(=O)c3ccccc3)c(=O)c2C#N)cc1,-28.9%,-10.7%,-14.2%,13.9%,-21.4%,-14.2%
O=C1OC(c2cccc([N+](=O)[O-])c2)=N/C1=C\c1ccccc1,17.2%,12.1%,14.6%,18.4%,15.3%,24.6%
CCOc1ccc2nc(NC(=O)C(=O)C(C(=O)c3ccccc3F)C3OC(=O)c4ccccc43)sc2c1 (configuration not stated),10.9%,9%,2.65%,22.6%,-1.2%,7%
O=C1NC(N2CCCCC2)=N/C1=C\c1ccccc1O,5%,-25.3%,-2.85%,15.1%,5.5%,89.7% (active)
COc1cc([N+](=O)[O-])c(OC)cc1Nc1ccccc1C(=O)O,13.1%,-12.8%,22.1%,18.2%,29.4%,16%
OC(COc1ccccc1)COc1ccccc1,1.35%,2.45%,16.4%,-18.7%,8.1%,3.1%
CN/N=C(/c1nc2ccc([N+](=O)[O-])cc2[nH]c1=O)C(O)c1ccc(C(O)/C(=N\NC)c2nc3ccc([N+](=O)[O-])cc3[nH]c2=O)cc1 (configuration not stated),31.2%,-5.55%,0.6%,-26.2%,-3.85%,19.4%
NN1C(=O)CC(c2cccc(Cl)c2)C1=O (configuration not stated),1.7%,4.55%,-2.4%,21.9%,-2.6%,32.3%
CC1=C(C(=O)Nc2ccccc2)C(c2ccc(C3C(C(=O)Nc4ccccc4)=C(C)NC(C)=C3C(=O)Nc3ccccc3)cc2)C(C(=O)Nc2ccccc2)=C(C)N1,70% (active),71.6% (active),53%,41.5%,82.5% (active),84.8% (active)
CN(C)Cc1cc(C(C)(C)C)cc(CNC2CCCCC2)c1O,-2.9%,-6.45%,-26.9%,-6.4%,-24.4%,19.9%
O=C1CC(=O)N(C=C2C(=O)NC(=O)NC2=O)C(=S)N1,-11.9%,-2.15%,-18.6%,11.2%,4.6%,0.45%
CCc1nnnn1-c1ccc(Br)cc1,8.8%,38.5%,13.7%,9.8%,40.2%,18.5%
CCN(CC)CCOc1cccc(Oc2ccccc2)c1,74% (active),62.7%,72.8% (active),68.2%,53%,84% (active)
O=c1[nH]c2cc([N+](=O)[O-])ccc2nc1/C=C(\O)c1cccc([N+](=O)[O-])c1,12.3%,-1.35%,5.25%,-5.15%,-3.1%,28.6%
CC1CCC(C(=O)O)CC1 (configuration not stated),-16.9%,-9%,-2%,21.8%,-0.85%,-14.2%
NC(Cc1ccccc1)C(=O)CCl (configuration not stated),31.6%,29.8%,40.8%,18.4%,36.2%,46.5%
NNC(=O)c1nnc(N)o1,-11.6%,-12.1%,7.25%,-9.45%,-11.7%,6.45%
CC(=O)OCC1OC(n2cnc3c(=S)nc[nH]c32)C(OC(C)=O)C1N(C)C(C)=S (configuration not stated),38.5%,-4%,37.6%,9.85%,1.25%,12.6%
C=C(C)C(C)(C)n1[nH]c(=O)n(-c2ccccc2)c1=O,13.2%,-0.05%,-0.3%,-23.1%,-13.4%,0%

SMILES,growth inhibition [1],growth inhibition [2],growth inhibition [3],growth inhibition [4],growth inhibition [5],growth inhibition [6]
CCCCCCCC/C=C\CCCCCCCC(=O)NCCN(CC)CC,98.7% (active),99.3% (active),99.3% (active),96.8% (active),98.7% (active),98.8% (active)
COC(=O)CCCC(=O)NC1=C(NCc2ccccc2)C(=O)c2ccccc2C1=O,10.1%,12.3%,33.6%,13.8%,32.1%,-0.35%
Cc1nn(C)c(NC(=O)c2ccccc2O)c1SC#N,43.3%,-5.35%,16.7%,28.2%,35.2%,10.4%
Cc1c(C)c(Cl)c(C)c(C(Cl)(Cl)Cl)c1C,0.85%,-1.3%,2.05%,12.2%,-0.65%,-6.25%
CCOC(=O)C(CCN(C)C)(CCN(C)C)c1ccccc1,-6.3%,-2.75%,21.6%,-30.2%,-13%,-2.75%
O=C1N2Cc3c4ccc5c3CN3C(=O)N6Cc7c(ccc(c7CN1C6(c1ccccc1)C23c1ccccc1)OCCOCCNCCOCCO4)OCCOCCNCCOCCO5 (configuration not stated),-31.1%,-26.2%,-34.2%,3.4%,-16.2%,-30.1%
CC(C)c1ccc(/C=N\NC(=O)NNC(=O)c2ccccc2)cc1,-3.05%,-4.25%,11.6%,-95.8%,-2.85%,-8.25%
CCOC(C)OCCCI (configuration not stated),-25.8%,-21.3%,3.5%,-9.7%,-13.3%,13.2%
CC1(c2ccc[n+](Cc3ccccc3)c2)OCCO1,-15.7%,-31.1%,-12.8%,-11.2%,-39.6%,-27.1%
Cc1cc2c(cc1Cl)SC(NNc1cnc3ccccc3n1)=NS2(=O)=O,23.3%,21.6%,35.7%,20.2%,19.1%,4.8%
C=C(C)c1ccccc1N,-1.75%,-40.4%,-4.65%,6.95%,-26.4%,14.1%
CC(O)C(=O)N1CCCCC1 (configuration not stated),13.7%,9.5%,-3.95%,-8.35%,10.6%,-23.1%
CCc1ccc(N=Nc2c(F)c(F)c(N)c(F)c2F)cc1,6.1%,-11.3%,2.4%,2.85%,0.55%,14.3%
CCOC(=O)c1c(N)sc2c1C(C(=O)OCC)CCC2 (configuration not stated),-28.3%,-10.7%,3.95%,-24.1%,19.4%,-11.7%
O=C(O)Cc1ccc(I)cc1,58%,-1.2%,26.9%,-54%,34.2%,25.3%
Clc1ccc(N[P+](c2ccccc2)(c2ccccc2)c2ccccc2)cc1.[Cl][Fe]([Cl])([Cl])[Cl],39.3%,12%,45.4%,5%,5.8%,17.8%
Cc1c(C)c(C)c(CNNC(=S)Nc2ccc(S(=O)(=O)N3CCCCC3)cc2)c(C)c1C,-4.5%,-17.9%,9.25%,8.6%,6.4%,7.6%
CN1CCN(CC2C3CCC(C3)C2O)CC1 (configuration not stated),-9%,-18.4%,-16.1%,4.4%,-4.7%,-0.6%
